Some structures have more than one record in an assay (separate samples or runs), and their calls can disagree. Activity calls are given as the source filed them. Rule for the calls: active = hit-call score of the fitted dose curve at least 0.9, where 1 is the maximum; inactive = score below 0.9.

For orientation: AC50 means the concentration giving half of the maximal activity seen.

Sequence of CCAAT/enhancer-binding protein beta (Homo sapiens) (P17676 whole entry, looked up): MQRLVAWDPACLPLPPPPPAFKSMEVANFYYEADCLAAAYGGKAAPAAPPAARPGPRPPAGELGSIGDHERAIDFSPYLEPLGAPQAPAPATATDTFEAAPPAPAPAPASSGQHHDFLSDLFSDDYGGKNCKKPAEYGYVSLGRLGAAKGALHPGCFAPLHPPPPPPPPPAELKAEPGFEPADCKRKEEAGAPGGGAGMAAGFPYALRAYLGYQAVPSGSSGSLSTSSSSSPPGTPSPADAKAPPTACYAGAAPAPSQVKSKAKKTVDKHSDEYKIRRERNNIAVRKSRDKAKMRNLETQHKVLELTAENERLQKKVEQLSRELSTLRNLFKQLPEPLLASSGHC

This assay concerns the target CCAAT/enhancer-binding protein beta (Homo sapiens) (UniProt P17676). Kind of assay: ATG_C_EBP_CIS: Attagene CIS-FACTORIAL HepG2 Assay for human CCAAT/Enhancer Binding Protein (C/EBP) beta (AID 2282927). The settings on record: HepG2 Attagene cis-factorial transcription factor reporter; actives raise or lower the signal. Here is the method:
ATG_CIS is a cell-based, multiplexed-readout assay that uses HepG2, a human liver cell line, with measurements taken at 24 hours after chemical dosing in a 24-well plate.ATG_C_EBP_CIS is one of 52 assay component(s) measured or calculated from the ATG_CIS assay. It is designed to make measurements of mRNA induction, a form of inducible reporter, as detected with fluorescence intensity signals by Reverse transcription polymerase chain reaction (RT-PCR) and Capillary electrophoresis technology.Data from the assay component ATG_C_EBP_CIS was analyzed into 1 assay endpoint. This assay endpoint, ATG_C_EBP_CIS, was analyzed with bidirectional fitting relative to DMSO as the negative control and baseline of activity. Using a type of inducible reporter, measures of mRNA for gain or loss-of-signal activity can be used to understand the reporter gene at the transcription factor-level as they relate to the gene CEBPB. Furthermore, this assay endpoint can be referred to as a primary readout, because this assay has produced multiple assay endpoints where this one serves a reporter gene function. To generalize the intended target to other relatable targets, this assay endpoint is annotated to the dna binding intended target family, where the subfamily is basic leucine zipper.
Human liver HepG2 cells are transiently transfected with multiple reporter transcription units (MRTUs) in 6-well plates using FuGene 6 reagent (Roche; 3 ml FuGene/1 mg DNA). The MRTU constructs are regulated by a cis-regulating element (promoter). […] A major difference between the CIS and TRANS system is that in CIS activities of endogenous TFs are measured, whereas the TRANS assay evaluates changes in activities of exogenous, chimeric NR-Gal4 proteins. […] At the end of 24 hour incubation, total RNA was isolated using TriZol reagent (Invitrogen). The isolated RNA is then reverse-transcribed using oligo(dT) primer and Mo-MLV reverse transcriptase (Invitrogen) with DNAse I (Ambion) treatment for 30 min. The one-tenth of the produced cDNA was amplified by PCR using Taq DNA polymerase (Invitrogen) and two reporter sequence-specific primers. The PCR products were fluorescently labeled by primer extension with 6-arboxyfluorescein (6-FAM) 5'-labeled reporter sequence-specific primer (2 min at 95 C, 20 s at 68 C and 10 min at 72 C) and these products were digested with 5U of HpaI (New England Biolabs) for 2h at 37 C. The fragments were purified using Qiaquick PCR columns (Qiagen), analyzed on an ABI 3130xL genetic analyzer (Applied Biosystems) with peak positions identified by using a set of X-rhodamine (ROX)-labeled MapMarker1000 molecular weight standards (BioVentures). The raw capillary electrophoresis data was processed using Attagraph software (Attagene).
On to `Nc1ccc(N=Nc2ccc(-c3ccc(N=Nc4c(S(=O)(=O)O)cc5cc(S(=O)(=O)O)c(N=Nc6ccccc6)c(O)c5c4N)cc3)cc2)c(N)c1`, for which the result was inactive. Same read-out and setting: to `CCSC(C)CC1CC(=O)C(C(CC)=NOC/C=C/Cl)=C(O)C1` (stereo not given) belongs “inactive”; to `COc1cc2c(cc1OC)[C@@]13CCN4CC5=CCO[C@H]6CC(=O)N2[C@H]1[C@H]6[C@H]5C[C@H]43`, “inactive”.

Take `C[C@@H]1C[C@@H]([C@H](O)CC2CC(=O)NC(=O)C2)C(=O)[C@@H](C)C1`: the concentration at half-maximal activity (AC50) was 1.31 µM (active) [middle of 4 runs]. As to `CCC(C)(C)c1ccc(O)c(C(C)(C)CC)c1`, the outcome was inactive. On the same count and under the same terms, to `COP(=O)(OC)O/C(=C\Cl)c1cc(Cl)c(Cl)cc1Cl` belongs “inactive”; to `CCOP(=S)(OCC)Oc1ccc(S(C)=O)cc1` (stereo not given), “inactive”; to `Oc1cccc2cccnc12`, “inactive”.

Consider `C1CCC(NC2CCCCC2)CC1`, for which the result was inactive. The same measure, in the same setting: the result for `Cl/C=C/Cl` reads “inactive”; that for `CC1CN1P(=O)(N1CC1C)N1CC1C` (stereo not given), “inactive”.

Take `NC(=O)O`: the outcome was inactive. For the compound `COC(=O)Cc1ccccc1`, the result was inactive. Same read-out and setting: the result for `O=C1CCCN1` reads “inactive”.

For the compound `CCOC(=O)/C=C(C)/C=C/C[C@@H](C)CCCC(C)C`, the AC50 was 179 µM (active). Regarding `CC(C#N)CCC#N` (stereo not given), the result was inactive. Take `CCOC(=O)Nc1cccc(OC(=O)Nc2ccccc2)c1`: the outcome was inactive.

As to `ClC(Cl)=C(Cl)C(Cl)=C(Cl)Cl`, the outcome was inactive. On the same count and under the same terms, to `Cc1ccccc1N` belongs “inactive”; to `ClC1(Cl)C2(Cl)C3(Cl)C4(Cl)C(Cl)(Cl)C5(Cl)C3(Cl)C1(Cl)C5(Cl)C24Cl` (stereo not given), “inactive”. For the compound `O=C(O)C(F)(F)C(F)(F)C(F)(F)C(F)(F)C(F)(F)C(F)(F)C(F)(F)C(F)(F)C(F)(F)C(F)(F)F`, the outcome was inactive and the AC50 is 172 µM (active).

Turning to `CCNc1nc(NC(C)(C)C)nc(SC)n1`, the result was inactive.

Consider `CC(C)c1cccc(C(C)C)c1O`, for which the outcome was inactive.

As for `CCN(CC)C(=O)Cl`, the result was inactive. On the same count and under the same terms, the result for `ClCc1ccccn1` reads “inactive”.

Consider `CN(C)N=O`, for which the result was inactive.

As for `CC(C)C1CCC(Cc2ccc(Cl)cc2)C1(O)Cn1cncn1` (stereo not given), the result was inactive.

Take `CN(CCCC(=O)c1cccnc1)N=O`: the result was inactive. Still for that read-out and setting: the result for `COc1ccc(C=O)cc1OC` reads “inactive”; that for `Cn1sc(Cl)cc1=O`, “inactive”.

On to `NC(=S)Nc1ccccc1`, for which the result was inactive. Still for that read-out and setting: the result for `CCCCCCCCc1ccc(O)cc1` reads “inactive”. On the same count and under the same terms, to `CC1(C)CCC(Cc2ccc(Cl)cc2)C1(O)Cn1cncn1` (stereo not given) belongs “inactive”. On the same count and under the same terms, the result for `CCCCCCCCC(=O)NCc1ccc(O)c(OC)c1` reads “inactive”; that for `N#Cc1ccccn1`, “inactive”.

For `O=C(Nc1ccc2[nH]ccc2c1)c1cc2cc(F)ccc2n1Cc1cccc(F)c1`, the AC50 is 20.3 µM (active). Turning to `N#CN=C(N)N`, the outcome was inactive. On the same count and under the same terms, the result for `ClCc1cccnc1` reads “inactive”.

As for `CC(C)(C)c1cc(O)ccc1O`, the AC50 was 79.7 µM (active).

These data come from PubChem BioAssay (EPA / NIEHS).
